Bioassay records from PubChem BioAssay.
BAZ2B inh – blocks human BAZ2B. AlphaScreen BAZ2B-H3K14Ac peptide displacement. Q9UIF8. Potency, µM (doses to about 114 µM), inactives show at the top dose activity change, negative = inhibition, hits mostly inhibitors. actives 4.4% (n = 360,000); further: on the % scale 0 is the no-effect control and ±100 the full control effect; nearly all actives have a fitted effect of over 60% in size
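Multi-concentration screen (max 110 uM) measuring displacement of acetylated histone H3 peptide from BAZ2B by AlphaScreen, using 50 nM protein, 50 nM peptide and 10 ug/mL streptavidin donor plus Ni-chelate acceptor beads.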
HP1b chromo inh – HP1-beta chromodomain-methylated histone interaction inhibition; P83916; Potency, µM (highest dose often 114 µM), for inactives: at the highest dose activity change, negative = inhibition, most hits filed as inhibitors; AID 540317; AlphaScreen HP1-beta / biotin-H3K9me3 peptide binding; actives 0.56% (n = 390,000); further: nearly all actives have a fitted effect of over 70% in size
Target sequence (P83916 whole entry, looked up): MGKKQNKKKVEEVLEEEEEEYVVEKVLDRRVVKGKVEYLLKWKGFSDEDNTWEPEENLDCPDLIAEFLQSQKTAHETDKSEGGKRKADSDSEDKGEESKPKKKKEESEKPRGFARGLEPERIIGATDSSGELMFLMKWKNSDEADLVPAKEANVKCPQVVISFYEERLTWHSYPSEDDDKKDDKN
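AlphaScreen: HP1-beta (50 nM) preformed 30 min with biotin-H3(1-18)K9me3 peptide (50 nM) in PBS pH 7.4, 0.01% Tween-20. Compound added for 30 min at RT, then streptavidin donor/nickel chelate acceptor beads (10 ug/mL) for 30 min.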
G9a block – G9a (human) methyltransferase inhibition; G9a H3K9 monomethylation, AlphaScreen, 2 h; actives 8.8% (n = 350,000); Potency, µM (series often up to 102 µM), for inactives: at the highest dose activity, negative = inhibition, usual class: inhibitors; AID 504332; Q96KQ7; further: on the % scale 0 is the no-effect control and ±100 the full control effect; nearly all actives have a fitted effect of over 75% in size
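Enzyme 20 nM + cpd, 15 min RT; add b-H3K9 pep 500 nM / SAM 20 uM; 2 h RT; anti-H3K9me1 Ab 0.5 ug/mL + SA donor / anti-rabbit acceptor beads 20 ug/mL each, 10 min; AlphaScreen read.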
JMJD2A Tudor inh – JMJD2A Tudor domain (human) inhibition. O75164. AlphaScreen JMJD2A-Tudor / H3K4me3 peptide binding. Potency, µM (highest dose often 114 µM), inactives show at the highest dose activity change, negative = inhibition, most hits filed as inhibitors. actives 4.4% (n = 390,000). AID 504339; further: on the % scale 0 is the no-effect control and ±100 the full control effect; nearly all actives have a fitted effect of over 50% in size
Sfp inh – blocks B. subtilis Sfp PPTase activity | Q9F4F7 | Biochemical Sfp PPTase activity, qHTS | Potency, µM, for the others: largest response in the series, negative = inhibition, actives largely listed as inhibitors | actives 3.5% (n = 310,000);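 further: the enzyme is Sfp with the accession as filed and its product quenches rhodamine fluorescence; 0% = enzyme reaction without inhibitor and -100% = no enzyme wells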
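After 15 min at room temperature with compound, 15 nM Sfp received 5 uM rhodamine-CoA plus 12.5 uM BHQ-2-ybbR (50 mM Hepes pH 7.6, 10 mM MgCl2). Rate came from the fluorescence difference over 30 min, ex 525/em 598 nm.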
TDP1 block – blocks human tyrosyl-DNA phosphodiesterase 1; Q9NUW8; recombinant TDP1, AlphaScreen DNA substrate cleavage; Potency, µM (series often up to 130 µM), for inactives: top-dose activity change, negative = inhibition, actives largely listed as inhibitors; actives 0.28% (n = 350,000); AID 485290; further: on the % scale 0 is the no-effect control and ±100 the full control effect; nearly all actives have a fitted effect of over 40% in size
Target sequence (Q9NUW8 whole entry, looked up): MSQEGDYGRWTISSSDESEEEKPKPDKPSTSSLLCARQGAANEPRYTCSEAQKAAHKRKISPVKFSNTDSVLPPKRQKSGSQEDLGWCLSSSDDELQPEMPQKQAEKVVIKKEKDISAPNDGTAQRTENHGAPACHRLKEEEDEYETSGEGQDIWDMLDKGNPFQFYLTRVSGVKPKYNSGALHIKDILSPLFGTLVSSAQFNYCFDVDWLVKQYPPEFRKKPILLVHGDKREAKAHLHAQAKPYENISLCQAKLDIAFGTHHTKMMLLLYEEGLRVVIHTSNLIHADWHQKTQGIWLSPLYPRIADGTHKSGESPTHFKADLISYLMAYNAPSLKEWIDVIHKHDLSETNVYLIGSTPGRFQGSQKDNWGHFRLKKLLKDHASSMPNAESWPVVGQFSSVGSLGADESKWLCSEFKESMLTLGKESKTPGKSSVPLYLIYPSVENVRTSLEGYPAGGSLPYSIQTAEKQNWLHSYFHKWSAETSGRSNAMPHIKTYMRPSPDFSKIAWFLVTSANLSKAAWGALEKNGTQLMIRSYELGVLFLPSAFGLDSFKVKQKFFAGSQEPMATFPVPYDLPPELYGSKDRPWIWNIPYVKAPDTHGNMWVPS
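Steps: enzyme plus compound, 15 min RT; add biotin/phosphotyrosine-FITC oligonucleotide (15 nM final), react 5 min; add donor/acceptor beads (10 ug/ml final), 10 min; read AlphaScreen. Tdp1 at 1 nM final.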
Numbers without * were called inactive; [ ] = dose if it differs, or a comment. Compounds with a hit are over-represented: about 12% of the library has one in this group of screens. The call rests on the fitted dose curve; in most records, active means well fitted curve in the direction sought with a large enough effect; inconclusive means small, poorly fitted or top-dose-only effect, or another doubt; inactive means no such curve, though single readings can be large; an effect the other way counts as inactive or inconclusive. Potency means the concentration at half of the fitted maximal effect.

What do the screens show for `COc1cccc(-c2nc(N3CCN(c4ccccc4)CC3)c3ccccc3n2)c1O`?
BAZ2B inh: -38.6%; HP1b chromo inh: inconclusive; G9a block: -48.0%[59 µM]; JMJD2A Tudor inh: inconclusive; Sfp inh: 3.5%; TDP1 block: -3.9%

What do the screens show for `CC(OC(=O)C1CCCC1)C(=O)Nc1ncc(Cl)cc1Cl` (stereo not drawn)?
BAZ2B inh: -5.4%; HP1b chromo inh: 24.1%; G9a block: 4.3%[12.7 µM]; JMJD2A Tudor inh: -12.8%; TDP1 block: 0.6%

What do the screens show for `COc1ccc(NC(=O)COC(=O)CCCc2c[nH]c3ccccc23)cc1`?
BAZ2B inh: 50.1µM*; HP1b chromo inh: -3.8%; G9a block: inconclusive; JMJD2A Tudor inh: -30.5%; Sfp inh: 0.2%; TDP1 block: 2.0%

What do the screens show for `COCCn1c(SCC(=O)Nc2cc(C)on2)nc2ccccc2c1=O`?
BAZ2B inh: 0.6%; HP1b chromo inh: 21.6%; G9a block: 1.8%[12.7 µM]; JMJD2A Tudor inh: -6.4%; TDP1 block: 1.3%

What do the screens show for `CC1(C)Cc2c(c(N3CCOCC3)nc3sc(C(N)=O)c(N)c23)CO1`?
BAZ2B inh: -31.9%; HP1b chromo inh: 19.3%; G9a block: 3.9%[12.7 µM]; JMJD2A Tudor inh: -9.7%; Sfp inh: 14.1µM*; TDP1 block: 8.4%

Results for Cc1cc2c(cc1S(=O)(=O)CCC(=O)NCCc1ccccc1)OCC(=O)N2 ?
BAZ2B inh: 6.8%; HP1b chromo inh: 47.3%; G9a block: 18.2%; JMJD2A Tudor inh: -11.6%; Sfp inh: 3.1%; TDP1 block: -2.6%

Results for Cc1cccc(NC(=O)CNC(=O)COC(=O)c2ccco2)c1C ?
BAZ2B inh: 2.8%; HP1b chromo inh: 24.5%; G9a block: 13.8%[2.33 µM]; JMJD2A Tudor inh: -6.2%; TDP1 block: -0.3%

How did COc1cc(CCc2ccccc2)c(C(=O)O)c(O)c1C/C=C(/C)CCC=C(C)C do in these assays?
HP1b chromo inh: 17.0%; JMJD2A Tudor inh: 79.4µM*; TDP1 block: -2.7%[56.1 µM]

Results for Cc1ccc(NC(=O)CSc2ncccc2C(=O)Oc2cccc([N+](=O)[O-])c2)cc1Cl ?
BAZ2B inh: -8.2%; HP1b chromo inh: 22.8%; G9a block: 50.1µM*; JMJD2A Tudor inh: -25.7%; Sfp inh: inconclusive; TDP1 block: -0.6%

What do the screens show for `O=C(NC1CCN(Cc2ccc(F)cc2)CC1)c1ccccc1`?
BAZ2B inh: 10.4%; HP1b chromo inh: 15.1%; G9a block: -4.6%; JMJD2A Tudor inh: -15.6%; Sfp inh: -5.2%

Results for O=C(CCc1c[nH]c2ccccc12)NCc1ccncc1 ?
BAZ2B inh: 0.0%; HP1b chromo inh: 10.9%; G9a block: 50.1µM*; JMJD2A Tudor inh: -1.7%; Sfp inh: 14.8%; TDP1 block: 8.9%

Results for O=C1CN(C(=O)COC(=O)/C=C/c2ccco2)c2ccccc2N1 ?
BAZ2B inh: inconclusive; HP1b chromo inh: 0.8%; G9a block: 44.7µM*; JMJD2A Tudor inh: -11.7%; Sfp inh: -23.3%

How did CCNC(=S)NNC(=O)c1ccccc1Cl do in these assays?
BAZ2B inh: -1.9%; HP1b chromo inh: 29.1%; G9a block: 5.2%[59 µM]; JMJD2A Tudor inh: -12.4%; Sfp inh: 12.4%; TDP1 block: 4.5%

How did COc1cc(/C=N/NC(=O)/C(=C/c2ccccc2)CCO)ccc1O do in these assays?
BAZ2B inh: -3.2%; HP1b chromo inh: 18.8%; G9a block: 25.1%[59 µM]; JMJD2A Tudor inh: -10.9%; Sfp inh: 13.8%; TDP1 block: 2.7%

Results for CC(=O)Nc1cccc(/C(C)=N/NS(=O)(=O)c2ccc(C)cc2)c1 ?
BAZ2B inh: -6.9%; HP1b chromo inh: 25.7%; G9a block: 50.1µM*; JMJD2A Tudor inh: -13.5%[11.4 µM]; Sfp inh: -3.9%; TDP1 block: 5.5%

How did CN(CCC#N)CC(=O)Nc1ccc(S(N)(=O)=O)cc1 do in these assays?
BAZ2B inh: -8.4%; HP1b chromo inh: 35.8%; G9a block: -19.9%; JMJD2A Tudor inh: -3.0%[11.4 µM]; Sfp inh: 24.1%; TDP1 block: -3.1%

Results for Cn1ncc2c(N3CCN(c4ccc(F)cc4)CC3)ncnc21 ?
BAZ2B inh: 79.4µM*; HP1b chromo inh: -6.3%; G9a block: 3.8%[59 µM]; JMJD2A Tudor inh: -26.3%; TDP1 block: 10.4%

What do the screens show for `C/C(=N/NS(=O)(=O)c1cccc([N+](=O)[O-])c1)c1c[nH]c2ccccc12`?
BAZ2B inh: 50.1µM*; HP1b chromo inh: 5.4%; G9a block: 25.1µM*; JMJD2A Tudor inh: -24.5%; Sfp inh: -25.6%; TDP1 block: 2.3%

How did CC(C)(C)C1CCc2c(sc(N)c2C(N)=O)C1 (stereo not drawn) do in these assays?
BAZ2B inh: -19.7%; HP1b chromo inh: 13.4%; G9a block: 3.98µM*; JMJD2A Tudor inh: -27.4%; Sfp inh: 50.1µM*; TDP1 block: 4.2%

How did O=C(CCCNC(=O)c1ccc(Cl)cc1)Nc1ccc(S(=O)(=O)Nc2ncccn2)cc1 do in these assays?
BAZ2B inh: -3.2%; HP1b chromo inh: 19.7%; JMJD2A Tudor inh: -31.6%[11.4 µM]; Sfp inh: 22.2%; TDP1 block: 5.1%

Results for Cc1ccc(CNC(=O)c2ccc3c(=O)[nH]c4c(C(=O)NCC5CCCO5)sc(=S)n4c3c2)cc1 (stereo not drawn) ?
BAZ2B inh: 35.5µM*; HP1b chromo inh: -38.4%; G9a block: inconclusive; JMJD2A Tudor inh: inconclusive; Sfp inh: inconclusive; TDP1 block: 0.0%

What do the screens show for `CN(C)c1ccc(/C=N/N2CCN(Cc3ccccc3Cl)CC2)cc1`?
BAZ2B inh: 50.1µM*; HP1b chromo inh: inconclusive; G9a block: inconclusive; JMJD2A Tudor inh: 31.6µM*; Sfp inh: -5.2%

Results for COc1ccc(/C=N/Nc2ncc(Br)cn2)c(OC)c1 ?
BAZ2B inh: 18.7%; HP1b chromo inh: 24.3%; G9a block: 31.8%[12.7 µM]; JMJD2A Tudor inh: 50.1µM*; Sfp inh: inconclusive; TDP1 block: 4.8%

What do the screens show for `COc1ccc(-n2c(SCC(=O)NC3CCCCC3)nc3c([nH]c4ccccc43)c2=O)cc1`?
BAZ2B inh: 1.9%; HP1b chromo inh: 14.7%[57 µM]; G9a block: 13.1%[59 µM]; JMJD2A Tudor inh: 1.9%; TDP1 block: -2.2%

What do the screens show for `COc1ccc(C2=Nn3c(nnc3-c3ccccn3)SC2)cc1OC`?
BAZ2B inh: 20µM*; HP1b chromo inh: 47.3%; G9a block: inconclusive; JMJD2A Tudor inh: 44.7µM*; Sfp inh: -17.1%; TDP1 block: 1.2%

What do the screens show for `Cc1nccc(-c2cc(-c3ccc(Cl)cc3Cl)no2)n1`?
BAZ2B inh: 2.5%; HP1b chromo inh: 13.4%; G9a block: 19.0%; JMJD2A Tudor inh: 5.4%; Sfp inh: 14.9%; TDP1 block: 2.4%

Results for O=C(c1ccccc1)N1CCN(C(=O)c2ccccc2)c2ccccc21 ?
HP1b chromo inh: 22.2%; JMJD2A Tudor inh: -17.1%
